This passage reports Potency and outcome results from PubChem BioAssay (Tox21).

Several values for one entry are separate records, joined by “and”; a condition that tells them apart may be missing. Identical values can stand only once. Records with an inconclusive call do not appear. A structure can be active in one record and inactive in another. Activity calls are given as the source filed them. Unless noted, calls come from the whole dose curve; as a rule, active = well fitted curve in the direction sought with a large enough effect in the repeat runs; inconclusive = weak or mixed curves; inactive = no such curve, though single readings can be large; an effect the other way counts as inactive or inconclusive.

Experiment [1] can be described thus: qHTS assay to identify small molecule agonists of the peroxisome proliferator-activated receptor delta (PPARd) signaling pathway - cell viability counter screen (AID 743211). Note: nearly all actives have a fitted effect of over 55% in size. Note: potency is the fitted concentration of half-maximal effect. The essentials:
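In the same wells used for beta-lactamase reporter measurement, cytotoxicity is scored by CellTiter-Glo. HEK293H PPARd-bla cells receive compound for 17 h at 37C following a 5 h settling period.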
On the technique in general: Quantitative high-throughput screening tests each substance at several concentrations.

Experiment [2] addresses Peroxisome proliferator-activated receptor delta (Homo sapiens) (UniProt Q03181). Put plainly: qHTS assay to identify small molecule agonists of the peroxisome proliferator-activated receptor delta (PPARd) signaling pathway (AID 743212; calls by dose curve;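 note: HEK293H cells with PPARd UAS beta-lactamase reporter GeneBLAzer system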). The method, boiled down: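 Beta-lactamase reporter read by fluorescence (LiveBLAzer B/G FRET, 2 h, room temperature). Test agents, in DMSO, incubated at 37 C with PPARd-bla HEK293H cells.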

A short description of experiment [3]: qHTS assay to identify small molecule antagonists of the peroxisome proliferator-activated receptor delta (PPARd) signaling pathway - cell viability counter screen (AID 743213). Note: nearly all actives have a fitted effect of over 50% in size. Note: potency is the fitted concentration of half-maximal effect. The essentials: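 Cytotoxicity counter screen: CellTiter-Glo luminescence read 30 min after addition, in the same wells as the reporter assay. There, PPARd UAS-bla HEK293H cells (3000/well) were treated 17 h at 37 C with compound and 300 nM L165041.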

Experiment [4] deals with Peroxisome proliferator-activated receptor delta (Homo sapiens) (UniProt Q03181). Put plainly: qHTS assay to identify small molecule antagonists of the peroxisome proliferator-activated receptor delta (PPARd) signaling pathway (AID 743215; active = well fitted inhibition curve with a large enough effect in the signal ratio in the repeat runs, not every such curve was filed as active; the % refers to the signal ratio;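 note: cells stimulated with agonist L165041 at 300 nM final during compound exposure; series mostly up to about 62 µM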). The essentials: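 Agonist L165041 (300 nM final) added with compound to PPARd-bla HEK293H UAS-bla reporter cells; 17 h incubation at 37 C. Read-out: LiveBLAzer FRET substrate, 2 h at room temperature, fluorescence intensity.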
Peroxisome proliferator-activated receptor delta (Homo sapiens), sequence (Q03181 whole entry, looked up): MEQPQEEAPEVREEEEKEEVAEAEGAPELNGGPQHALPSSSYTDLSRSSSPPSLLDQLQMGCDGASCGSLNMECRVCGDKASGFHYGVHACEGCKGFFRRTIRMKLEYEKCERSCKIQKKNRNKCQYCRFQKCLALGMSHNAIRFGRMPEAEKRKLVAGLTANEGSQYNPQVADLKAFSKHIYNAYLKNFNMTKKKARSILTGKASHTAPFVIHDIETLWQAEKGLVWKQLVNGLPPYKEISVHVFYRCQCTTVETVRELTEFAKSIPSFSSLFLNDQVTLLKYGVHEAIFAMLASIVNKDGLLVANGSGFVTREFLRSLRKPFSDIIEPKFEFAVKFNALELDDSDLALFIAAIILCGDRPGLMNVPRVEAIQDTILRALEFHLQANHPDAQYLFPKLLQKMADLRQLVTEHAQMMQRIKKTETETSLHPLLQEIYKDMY

Experiment [5] can be described thus: qHTS assay to identify small molecule agonists of the farnesoid-X-receptor (FXR) signaling pathway - cell viability counter screen (AID 743218). Note: nearly all actives have a fitted effect of over 45% in size. Note: potency is the fitted concentration of half-maximal effect. The method, boiled down: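 Viability counter screen in the same wells: CellTiter-Glo luminescence, 30 min room-temperature incubation, measured after the beta-lactamase read. Cells were GeneBLAzer FXR-UAS-bla HEK 293T, compound-treated 16 h at 37C.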

The target in experiment [6] is Vitamin D3 receptor (Homo sapiens) (UniProt P11473). Put plainly: qHTS assay to identify small molecule agonists of the vitamin D receptor (VDR) signaling pathway (AID 743222; calls by dose curve). The method, boiled down:
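Agonist mode, beta-lactamase reporter: fluorescence from LiveBLAzer B/G FRET substrate (2 h, room temperature) read after 16 h compound treatment at 37 C of VDR-bla cells, which were pre-incubated 4 h after seeding.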

The target is the same in experiment [7]. Description: qHTS assay to identify small molecule antagonists of the vitamin D receptor (VDR) signaling pathway (AID 743223; active = well fitted inhibition curve with a large enough effect in the signal ratio in the repeat runs, not every such curve was filed as active; the % refers to the signal ratio). The essentials:
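Inhibition of agonist-driven VDR signalling is scored in VDR-bla cells: 3 nM final 1alpha,25-dihydroxyvitamin D3 plus compound, 16 h at 37C, then beta-lactamase detection by FRET substrate fluorescence after 2 h.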

Experiment [8] can be described thus: qHTS assay to identify small molecule agonists of the vitamin D receptor (VDR) signaling pathway - cell viability counter screen (AID 743224). Note: nearly all actives have a fitted effect of over 50% in size. Note: potency is the fitted concentration of half-maximal effect. The method, boiled down: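 Counter screen run in the same wells as the VDR-bla reporter assay: CellTiter-Glo luminescence, 30 min at room temperature, after 16 h compound treatment at 37C of cells pre-plated for 4 h.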

Experiment [9] is described as follows: qHTS assay to identify small molecule antagonists of the vitamin D receptor (VDR) signaling pathway - cell viability counter screen (AID 743225). Note: nearly all actives have a fitted effect of over 50% in size. Note: potency is the fitted concentration of half-maximal effect. The essentials:
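Compounds were pinned onto VDR-bla HEK 293T cells together with 1-alpha,25-dihydroxyvitamin D3 at 3 nM final. After 16 h at 37C and 5% CO2 plus the reporter readout, cell viability was measured by CellTiter-Glo luminescence (30 min, room temperature).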

A short description of experiment [10]: qHTS assay to identify small molecule agonists of the NFkB signaling pathway - cell viability counter screen (AID 1159515; calls by dose curve; note: nearly all actives have a fitted effect of over 55% in size; note: potency is the fitted concentration of half-maximal effect). The method, boiled down:
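Read by CellTiter-Glo luminescence (30 min, room temperature) in the wells also used for the beta-lactamase FRET read. ME-180 NFkB-bla cells at 2,000 per well were plated overnight, then exposed to compound for 5 hr at 37 C.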

Experiment [11] is described as follows: qHTS assay to identify small molecule agonists of the endoplasmic reticulum stress response signaling pathway - cell viability counter screen (AID 1159517; calls by dose curve; note: nearly all actives have a fitted effect of over 50% in size; note: potency is the fitted concentration of half-maximal effect). The method, boiled down:
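Cytotoxicity of test compounds toward ESRE-bla HeLa cells was assessed after 5 hr exposure. The luminescent CellTiter-Glo signal was measured 30 min after reagent addition.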

A short description of experiment [12]: qHTS assay to identify small molecule antagonists of the retinoid-related orphan receptor gamma (ROR-gamma) signaling pathway - cell viability counter screen (AID 1159520). Note: nearly all actives have a fitted effect of over 50% in size. Note: potency is the fitted concentration of half-maximal effect. The essentials: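 Tet-on ROR gamma CHO cells (1,000/well) were plated 4 hr, given compounds in DMSO for 2 hr at 37 C, then induced with 1 uM final doxycycline for 16 hr. Viability was read as ATP by CellTiter-Glo luminescence after 30 min.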

In experiment [13] the target is Nuclear receptor ROR-gamma (Homo sapiens) (UniProt P51449). Description: qHTS assay to identify small molecule antagonists of the retinoid-related orphan receptor gamma (ROR-gamma) signaling pathway (AID 1159521; note: nearly all actives have a fitted effect of over 50% in size; note: potency is the fitted concentration of half-maximal effect). The essentials: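 Test compounds were applied to Tet-on RORγ CHO cells 2 h ahead of doxycycline hyclate (1 uM final). Luciferase reporter activity was quantified by luminescence after 16 h at 37 C and 5% CO2.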

Experiment [14] is described as follows: qHTS assay to identify small molecule agonists of the AP-1 signaling pathway (AID 1159526; calls by dose curve).
For experiment [15], the target named is Retinoic acid receptor RXR-alpha (Homo sapiens) (UniProt P19793). Description: qHTS assay to identify small molecule agonists of the RXR signaling pathway (AID 1159527; calls by dose curve; note: nearly all actives have a fitted effect of over 35% in size; note: potency is the fitted concentration of half-maximal effect). The method, boiled down: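 Using 9-cis retinoic acid as the reference agonist, chemicals were tested in HEK 293T cells […] for 16 hr; substrate loading lasted 2 hr at room temperature.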
Retinoic acid receptor RXR-alpha (Homo sapiens), sequence (P19793 whole entry, looked up): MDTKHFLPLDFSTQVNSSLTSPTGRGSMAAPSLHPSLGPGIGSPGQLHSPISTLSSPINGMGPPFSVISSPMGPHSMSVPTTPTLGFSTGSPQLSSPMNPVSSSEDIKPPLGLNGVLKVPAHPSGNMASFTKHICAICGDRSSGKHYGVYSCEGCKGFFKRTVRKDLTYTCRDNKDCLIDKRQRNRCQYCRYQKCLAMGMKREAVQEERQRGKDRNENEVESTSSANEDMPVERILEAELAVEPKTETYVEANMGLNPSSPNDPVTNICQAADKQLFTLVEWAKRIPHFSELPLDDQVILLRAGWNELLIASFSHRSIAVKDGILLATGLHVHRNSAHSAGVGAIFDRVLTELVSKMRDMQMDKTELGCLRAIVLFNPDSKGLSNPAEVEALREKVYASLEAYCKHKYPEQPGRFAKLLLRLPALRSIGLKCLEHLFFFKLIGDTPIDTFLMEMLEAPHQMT

Experiment [16] in a line: qHTS assay to identify small molecule antagonists of the farnesoid-X-receptor (FXR) signaling pathway - cell viability counter screen (AID 743221; active = well fitted cell-killing curve with a large enough effect in the repeat runs, not every such curve was filed as active; note: nearly all actives have a fitted effect of over 50% in size; note: potency is the fitted concentration of half-maximal effect). The method, boiled down: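 Here viability was scored by luminescence after CellTiter-Glo addition to wells already read for beta-lactamase. Prior treatment: compound plus CDCA (50 uM final), 16 h, 37 C, HEK 293T FXR-bla cells.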

A short description of experiment [17]: qHTS assay to identify small molecule agonists of the AP-1 signaling pathway - cell viability counter screen (AID 1159525; calls by dose curve; note: nearly all actives have a fitted effect of over 55% in size). The essentials:
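Each titration point was normalised to DMSO and tetra n-octyl ammonium bromide controls. The read was Cell Titer Glo luminescence after 30 min at RT, following 5 h compound exposure of ME-180 AP-1-bla cells at 37 °C.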

For experiment [18], the target named is Bile acid receptor (Homo sapiens) (UniProt Q96RI1). Put plainly: qHTS assay to identify small molecule agonists of the farnesoid-X-receptor (FXR) signaling pathway (AID 743220; active = well fitted activation curve with a large enough effect in the signal ratio in the repeat runs, not every such curve was filed as active; the % refers to the signal ratio). The essentials: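 FXR-UAS-bla HEK 293T cells carrying a UAS-driven beta-lactamase reporter were plated for 5 h at 37C/5% CO2, then exposed to DMSO-dissolved Tox21 10K compounds for 16 h at 37C. A LiveBLAzer B/G FRET substrate was loaded for 2 h at room temperature before fluorescence reading.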
Bile acid receptor (Homo sapiens), sequence (Q96RI1 whole entry, looked up): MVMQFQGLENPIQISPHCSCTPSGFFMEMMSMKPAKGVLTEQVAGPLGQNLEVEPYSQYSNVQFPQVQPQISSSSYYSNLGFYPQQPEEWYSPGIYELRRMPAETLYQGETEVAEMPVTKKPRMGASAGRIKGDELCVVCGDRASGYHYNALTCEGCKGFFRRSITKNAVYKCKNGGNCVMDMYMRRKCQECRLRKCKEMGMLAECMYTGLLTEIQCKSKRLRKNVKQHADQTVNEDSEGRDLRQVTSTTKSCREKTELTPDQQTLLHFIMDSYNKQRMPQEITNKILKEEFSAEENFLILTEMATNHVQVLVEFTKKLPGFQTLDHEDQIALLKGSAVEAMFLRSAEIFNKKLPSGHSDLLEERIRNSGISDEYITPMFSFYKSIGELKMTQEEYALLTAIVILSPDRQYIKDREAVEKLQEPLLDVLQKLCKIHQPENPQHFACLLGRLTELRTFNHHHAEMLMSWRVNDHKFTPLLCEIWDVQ

Experiment [19] in a line: qHTS assay to identify small molecule agonists of the endoplasmic reticulum stress response signaling pathway (AID 1159516; active = well fitted activation curve with a large enough effect in the signal ratio in the repeat runs, not every such curve was filed as active; the % refers to the signal ratio). The essentials:
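Ratiometric FRET readout (405 nm excitation; 460 and 530 nm emission) of a beta-lactamase gene driven by the ER stress response element, after 2 hr substrate loading. HeLa ESRE-bla cells were seeded overnight and treated with compounds for only 5 hr at 37 C.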

The target in experiment [20] is Bile acid receptor (Homo sapiens) (UniProt Q96RI1). Description: qHTS assay to identify small molecule antagonists of the farnesoid-X-receptor (FXR) signaling pathway (AID 743217; active = well fitted inhibition curve with a large enough effect in the signal ratio in the repeat runs, not every such curve was filed as active; the % refers to the signal ratio). The method, boiled down: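 Antagonist mode: chenodeoxycholic acid at 50 uM final stimulates a UAS-driven beta-lactamase reporter in HEK 293T FXR-bla cells during 16 h, 37C compound exposure. Read-out is FRET substrate fluorescence after 2 h at room temperature.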

Vitamin D3 receptor (Homo sapiens), sequence (P11473 whole entry, looked up): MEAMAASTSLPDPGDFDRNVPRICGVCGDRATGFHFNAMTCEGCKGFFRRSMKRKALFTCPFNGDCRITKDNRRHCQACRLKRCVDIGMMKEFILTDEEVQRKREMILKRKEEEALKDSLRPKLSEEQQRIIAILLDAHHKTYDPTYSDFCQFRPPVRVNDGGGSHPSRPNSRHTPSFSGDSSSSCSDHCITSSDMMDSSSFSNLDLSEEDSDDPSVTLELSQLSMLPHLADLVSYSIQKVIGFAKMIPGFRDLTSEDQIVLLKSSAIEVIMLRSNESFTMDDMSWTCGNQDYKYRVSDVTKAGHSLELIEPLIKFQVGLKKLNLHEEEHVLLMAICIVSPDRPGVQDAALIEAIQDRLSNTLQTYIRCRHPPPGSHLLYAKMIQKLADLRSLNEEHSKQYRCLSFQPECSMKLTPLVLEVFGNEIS

Turning to `CCCN(CCC)c1c([N+](=O)[O-])cc(C(C)C)cc1[N+](=O)[O-]`, the Potency result in [1], in experiment [3], in experiment [4], in experiment [5], in [7] and in experiment [8] was “inactive” throughout. The Potency result in experiment [9], in [10], in experiment [11], in experiment [12], in experiment [13] and in [14] was “inactive” each time. The Potency entry in experiment [15] was “inactive”. The result in experiment [2] and in [6] was inactive.

`CCCCCCCCCCCC[N+](C)(C)CCOc1ccccc1`: the Potency in [1] is 13.8 µM (active) and 11.9 µM (active); in experiment [3] it was 17.4 µM (active); in [5], 24.6 µM (active); in experiment [8] it was 24.6 µM (active) and inactive; in experiment [9], 21.9 µM (active) and 21.3 µM (active); in experiment [10], 13.8 µM (active) and inactive. Further, the Potency in experiment [11] was 15.5 µM (active) and 19 µM (active); in experiment [12], 61.1 µM (active); in experiment [13] it was 27.3 µM (active). Besides, the compound was classed as inactive in experiment [6].

In the case of `CC(C)[C@@H](C(=O)O[C@@H](C#N)c1cccc(Oc2ccccc2)c1)c1ccc(Cl)cc1`, the Potency entry in experiment [1], in experiment [3], in [4], in experiment [5], in experiment [16] and in [8] was “inactive” in each case. Also, the Potency result in experiment [9], in experiment [10], in [12] and in experiment [17] was “inactive” throughout. For the same compound, the result in experiment [2] was inactive. Moreover, the Potency in [13] is 17.5 µM (active).

For `COP(=O)(OC)OC(Br)C(Cl)(Cl)Br` (stereo not drawn), the call in experiment [2] and in [6] was inactive. Further, the Potency entry in experiment [5], in experiment [16], in [7], in experiment [9], in [10] and in experiment [11] was “inactive” each time. For the same compound, in experiment [15], the Potency entry was “inactive”. For the same compound, the Potency was 24.3 µM (active) in [12] and 27.3 µM (active) in experiment [13].

Turning to `O=[N+]([O-])/C=C/c1ccccc1`, the Potency was 14 µM (active) and 17.4 µM (active) in experiment [1]; 44.4 µM (active) in [3]; 19.8 µM (active) and 15.5 µM (active) in experiment [5]; 19.8 µM (active) and 38.9 µM (active) in experiment [16]; 49 µM (active) in experiment [8]; 49.8 µM (active) and inactive in [9]. The Potency in experiment [10] is 44.4 µM (active) and 54.9 µM (active); in [12], 11 µM (active) and 13.7 µM (active); in experiment [13], 5.54 µM (active) and 9.69 µM (active). The compound was classed as inactive in experiment [18] and in experiment [6]. Moreover, the Potency entry in experiment [7], in [11] and in experiment [17] was “inactive” each time.

For `C=CCSSCC=C`, the Potency result in experiment [1], in experiment [3], in [5], in [16], in experiment [7] and in experiment [8] was “inactive” in each case. The Potency entry in experiment [10], in experiment [19], in experiment [12], in [14] and in experiment [15] was “inactive” each time. For the same compound, the result in experiment [2] and in [6] was inactive.

For `FC(Cl)(Cl)C(F)(Cl)Cl`, the Potency entry in [1], in experiment [3], in experiment [5], in experiment [7], in experiment [8] and in [9] was “inactive” throughout. Further, the Potency result in [10], in experiment [19], in [12], in experiment [13], in experiment [14] and in [15] was “inactive” each time. Further, the result in experiment [6] was inactive.

For `c1ccc2c(c1)sc1ccccc12`, the Potency entry in experiment [1], in experiment [3], in [20], in experiment [5], in experiment [16] and in experiment [8] was “inactive” in each case. The Potency entry in experiment [10], in experiment [19], in experiment [12], in experiment [14] and in experiment [15] was “inactive” throughout. Also, the result in [2], in experiment [18] and in experiment [6] was inactive.

In the case of `O=C(Cl)OCCOCCOC(=O)Cl`, the Potency result in experiment [1], in [16], in [8], in experiment [10], in experiment [19] and in experiment [12] was “inactive” each time. Further, the Potency entry in experiment [13], in [17] and in [14] was “inactive” in each case. The result in [6] was inactive. Moreover, the Potency in [15] is 2.19 µM (active).
